In the library only some 19% were active in any assay of this set; here they are far more common.
DT40 TDP1 CPT – growth inhibition of DT40 Tdp1-/-;hTDP1 cells with camptothecin (screen for TDP1 inhibitors); chicken DT40 Tdp1-/-;hTDP1 cells + 20 nM CPT, ATP luminescence, 48 h; AID 686979; Potency, µM (titrated, usually from 46.2 µM), for the others: at the top dose activity change, negative = growth inhibition, hits mostly inhibitors; 420,000 compounds, 12% hits; note: potency is the fitted concentration of half-maximal effect; % is set by controls: 0 for no effect and ±100 for the full control effect; nearly all actives have a fitted effect of over 55% in size
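Chicken DT40 Tdp1-/- cells stably complemented with human TDP1 were seeded at 400 cells/well in medium containing 20 nM camptothecin, exposed to pin-transferred compounds, and grown at 37 °C for at least 48 hr. Viability was read as ATP luminescence.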
HepG2 viability – kills HepG2 cells in TGF-b inhibitor counter-screen. HepG2 CAGA-GFP viability, ATP luminescence, 18 h. Potency, µM (titrated, usually from 46.1 µM), for inactives: at the highest dose activity change, negative = cytotoxicity, usual class: cytotoxic. 410,000 compounds, 0.76% hits. AID 588856; note: potency is the fitted concentration of half-maximal effect
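HepG2 CAGA-GFP cells (1000/well, DMEM with 1% FBS) received compound, then TGF-beta at 500 pg/mL final, and were incubated 18 hours at 37 degrees C. Viability was read by CellTiter-Glo luminescence. Media-only wells were set as complete cell-killing and DMSO as no toxicity.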
TGFb inhibitor – blocks TGF-b signaling | 410,000 compounds, 1.2% hits | HepG2 CAGA-GFP TGF-b/SMAD3 reporter, GFP fluorescence, 18 h; TGF-beta stimulated, 500 pg/mL final | Potency, µM (series often up to 46.1 µM), for inactives: top-dose activity, negative = inhibition, usual class: inhibitors | AID 588855; note: potency is the fitted concentration of half-maximal effect; % is set by controls: 0 for no effect and ±100 for the full control effect; nearly all actives have a fitted effect of over 65% in size
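First, reporter cells (HEPG2 CAGA-GFP) rested 2 h at 37 degrees C. Next, compounds were pinned in and TGF-beta added to 500 pg/mL final. After 18 h, GFP was imaged per cell and summed per well.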
IL-1B inflam inh – blocks inflammasome-driven IL-1 beta release; 360,000 compounds, 4.7% hits; THP-1 LPS/ATP IL-1B secretion, AlphaLISA, 16 h; active compounds read low; activity change, % at 57.5 µM; in the data active = activity change below about -50%; inconclusive = mostly about -30% to -49%; note: % is set by controls: 0 for no effect and ±100 for the full control effect
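THP-1 cells pretreated 1 hr with compounds (up to 57.5 uM final), then stimulated with LPS (250 ng/mL final) plus ATP (1.25 mM final); secreted IL-1B measured by AlphaLISA after 16 hr, decreased signal indicating inhibition.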
DT40 TDP1 no CPT – qHTS for Inhibitors of human tyrosyl-DNA phosphodiesterase 1 (TDP1): qHTS in cells in absence of CPT | DT40 Tdp1-/- hTDP1 cells, no CPT, ATP luminescence, 48 h | Potency, µM (titrated, usually from 46.2 µM), for inactives: at the highest dose activity change, negative = growth inhibition, usual class: inhibitors | 420,000 compounds, 15% hits | AID 686978, 2013; note: potency is the fitted concentration of half-maximal effect; % is set by controls: 0 for no effect and ±100 for the full control effect; nearly all actives have a fitted effect of over 55% in size
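Compound effects on proliferation are scored in DT40 Tdp1-/-;hTDP1 cells in the absence of CPT. ATP levels (CellTiter-Glo luminescence) are recorded after a ≥48 hr, 37 °C incubation.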
TDP1 block – TDP1 (human) enzyme inhibition. Potency, µM (doses to about 130 µM), for inactives: at the highest dose activity change, negative = inhibition, hits mostly inhibitors. Q9NUW8. recombinant TDP1, AlphaScreen DNA substrate cleavage. 350,000 compounds, 0.28% hits; note: potency is the fitted concentration of half-maximal effect; % is set by controls: 0 for no effect and ±100 for the full control effect; nearly all actives have a fitted effect of over 40% in size
Target sequence (Q9NUW8 whole entry, looked up): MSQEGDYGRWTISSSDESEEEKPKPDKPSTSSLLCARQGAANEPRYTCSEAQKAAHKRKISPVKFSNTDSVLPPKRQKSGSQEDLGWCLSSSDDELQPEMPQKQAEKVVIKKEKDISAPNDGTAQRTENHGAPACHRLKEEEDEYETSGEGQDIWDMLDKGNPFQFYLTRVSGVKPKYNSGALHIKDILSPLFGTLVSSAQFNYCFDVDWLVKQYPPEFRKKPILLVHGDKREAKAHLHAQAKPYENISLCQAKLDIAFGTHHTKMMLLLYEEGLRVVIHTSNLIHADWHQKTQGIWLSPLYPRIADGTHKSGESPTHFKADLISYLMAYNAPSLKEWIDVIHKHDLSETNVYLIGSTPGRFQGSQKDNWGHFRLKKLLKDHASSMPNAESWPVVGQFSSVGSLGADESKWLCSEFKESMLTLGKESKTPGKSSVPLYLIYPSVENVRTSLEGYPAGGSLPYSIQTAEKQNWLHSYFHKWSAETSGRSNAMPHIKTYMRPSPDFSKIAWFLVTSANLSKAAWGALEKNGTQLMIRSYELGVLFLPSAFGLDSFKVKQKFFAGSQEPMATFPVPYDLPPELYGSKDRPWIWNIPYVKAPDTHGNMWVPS
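Enzyme-compound mixtures sat 15 min at room temperature, followed by a 5 min reaction with 15 nM final substrate and 10 min with AlphaScreen beads. Recombinant human Tdp1 was used at 1 nM final.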
* marks the source's active call; other numbers are inactive results; ? = inconclusive; · = not tested or not shown; [ ] = remark or other dose. Unless noted, calls come from the whole dose curve; as a rule, active = well fitted curve in the direction sought with a large enough effect; inconclusive = small, poorly fitted or top-dose-only effect, or another doubt; inactive = no such curve, though single readings can be large; an effect the other way counts as inactive or inconclusive.

SMILES	DT40 TDP1 CPT	HepG2 viability	TGFb inhibitor	IL-1B inflam inh	DT40 TDP1 no CPT	TDP1 block
Cc1nc(Sc2ccccc2)c(C#N)c(C)c1[N+](=O)[O-]	?	-38%	-15%	·	16µM*	5%
COc1ccc(OC)c(CNC(=O)C2CCN(S(=O)(=O)c3cn(C)cn3)CC2)c1	-11%	-1%	14%	·	2%	4%
COc1ccc(Br)cc1CNC(=O)c1cc2ccccn2n1	16µM*	-24%	0%	·	?	0%
S=C(c1ccc(OCc2ccccc2)cc1)N1CCCC1	18µM*	-32%	?	-5	?	3%
CC(CNC(=O)c1ccc2nc(CCc3ccccc3)oc2c1)c1ccccc1 (stereo not given)	-25%	-4%	10%	·	?	-1%
CCOc1ccc(-c2cc(C(=O)Nc3ccc4c(c3)OCCO4)c3ccccc3n2)cc1	?	-48%	?	5	10µM*	2%
CCc1ccccc1NC(=O)Cn1c(=O)n(-c2ccccc2)c(=O)c2oc3ccccc3c21	?	-22%	0%	·	?	0%
CCCNc1nc2ccccc2c(=O)[nH]1	12µM*	-4%	3%	-69*	21µM*	2%
CCC(C(=O)NC1CCCCC1)n1c(SCc2cccc(F)c2)nc2ccncc21 (stereo not given)	?	-26%	?	-7	?	10%
COc1cc(C=O)ccc1Oc1ccc(S(=O)(=O)N2CCOCC2)cc1[N+](=O)[O-]	-10%	0%	9%	-57*	-29%	0%
Cc1ccc(-c2csc3ncnc(N4CCN(S(=O)(=O)c5cccs5)CC4)c23)cc1	?	6%	-9%	29	21µM*	2%
O=C(COC(=O)/C=C/c1ccc(C(F)(F)F)cc1)NC(=O)NCc1ccco1	-3%	-15%	-5%	-8	-10%	0%
C=C(C1=CCN(S(=O)C(C)(C)C)[C@H]1CCO)c1ccccc1 (stereo not given in full)	13µM*	-32%	5%	20	?	·
COc1ccccc1/C=C/C(=O)NCC(=O)n1nc(C)cc1C	16%	9%	2%	3	-1%	-5%
COc1ccc(CCN2C(=O)COc3ccccc3C2C(=O)Nc2c(C)cccc2C)cc1OC (stereo not given)	-1%	·	·	32	-30%	·
Cc1ccc(-n2[nH]c(C)c(C=NC34CN5CN(CN(C5)C3)C4)c2=O)cc1C	9.2µM*	10µM*	9%	-3	21µM*	-2%
Cc1c(CNC2CCCCC2)c(C(=O)O)c(C)n1Cc1ccccc1F	5%	-1%	-9%	·	6%	0%
Cc1cccc(-c2onc3ccc(C4(C)OCCO4)cc23)c1	?	-14%	-19%	-9	15µM*	0%
O=C(CCC(=O)N1CCSc2ccccc21)NCc1ccccc1	?	-1%	-1%	-12	-9%	·
COC(=O)c1cc(=O)nc(NN=C2CCCCC2)s1	1%	2%	9%	10	1%	·
O=C(C[C@H]1C(=O)N(C2CCCCC2)C[C@@H]1Cc1ccccc1)Nc1ccccc1	?	-3%	3%	?	16µM*	·
COC(=O)c1cccc(-n2c(CCC(=O)O)ccc2-c2cccs2)c1	-17%	-11%	5%	14	6%	7%
CCOC(=O)c1sc2nc(C)cc(-c3ccccc3)c2c1N	?	-2%	1%	-1	?	-3%
CCOC(=O)c1cc2c(=O)n3ccccc3nc2n(CCOC)c1=NC(=O)c1cc2ccccc2o1	-18%	-17%	7%	·	-2%	0%
CCSc1nc2cc(OC)c(OC)cc2c(=O)n1CCc1ccccc1	16µM*	5%	6%	12	21µM*	-1%
SMILES	DT40 TDP1 CPT	HepG2 viability	TGFb inhibitor	IL-1B inflam inh	DT40 TDP1 no CPT	TDP1 block
Cc1c(-c2ccccc2)c(P(=O)(N2CCOCC2)N2CCOCC2)c2ccccn12	26µM*	-2%	5%	3	?	2%
COC(=O)c1cc2sc(Cl)cc2n1Cc1nc(-c2ccccc2F)oc1C	-20%	1%	-19%	·	-12%	2%
O=C(NCC(c1cccs1)N1CCOCC1)c1cn(-c2ccccc2)nc1-c1ccc(Cl)cc1 (stereo not given)	?	6%	-4%	?	?	·
CC(C)CC(=O)Nc1ccc(C(=O)CN2C(=O)NC3(CCOc4ccccc43)C2=O)cc1 (stereo not given)	18µM*	-27%	-20%	12	-95%	-5%
COc1cccc(C(O)c2nc(-c3ccccc3)cs2)c1 (stereo not given)	?	-18%	-26%	-5	16µM*	·
O=C(Cn1c(=O)n(Cc2ccc3c(c2)OCO3)c(=O)c2ccc(C(=O)NC3CCCCC3)cc21)Nc1ccccc1F	?	-6%	-6%	·	?	-4%[12.3 µM]
O=C(NC12CC3CC(CC(C3)C1)C2)N1CCN(c2nc(-c3ccccc3)cs2)CC1	?	3%	-23%	?	18µM*	2%
COCc1nnc(NC(=O)c2cc(OC)c(OC)c(OC)c2)s1	2%	-11%	-9%	·	-7%	·
COc1ccc(OC)c(NC(=O)c2c(NCc3cccs3)sc3c2CCCC3)c1	?	-30%	16µM*	·	?	7%
Cc1ccc(-c2nc3c(C)cc(Br)cn3c2Cc2cccc(F)c2)cc1	?	·	·	0	?	·
O=C(CNC(=O)c1ccc(Br)o1)Nc1cccc(-c2cnc3ccccc3n2)c1	?	-25%	?	90	7.3µM*	9%
